The record followed here is PubChem BioAssay (NCI).

Each structure is given as a SMILES string. The panel holds about 83,000 compounds, 20% with a hit somewhere; the sample as a whole holds those more often.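 Values shown are percent growth following 48 h exposure of cells in 96-well plates to a single concentration of compound; below 10 was considered active.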 The source made the active and inactive calls.

The test system of the first test is LOX IMVI melanoma. The test can be described thus: NCI-60 one-dose screen, 48 h (100 = growth as untreated, 0 = no growth, -100 = all killed). To be noted: 10 µM unless noted.
For `C=C1C(=O)O[C@H]2[C@H]1CC/C(COC(=O)NCc1c[nH]c3ccc(F)cc13)=C\CC[C@@]1(C)O[C@@H]21`, the growth was -83.4% (active).

`Cc1cc2nc3c4cccc(O)c4n(CCN(C)C)c3nc2cc1C`: the growth was 8.06% (active).

For the compound `O=C(Cc1ccccc1)NNc1nc(Cl)nc(N2CCN(C(c3ccccc3)c3ccccc3)CC2)n1`, the growth was 61.9% (inactive).

The next test concerns SK-MEL-28 melanoma. The description is as above. To be noted: 10 µM unless noted.
Turning to `O=C1OC(Cc2ccccc2)C1c1ccccc1` (stereo not drawn), the growth is 109% (inactive).

As for `O=C1Nc2cc(-c3ccc(NC(=O)c4ccccc4)cc3)ccc2/C1=C/c1ccc[nH]1`, the growth was 119% (inactive).

As to `O=C(N/N=C/c1cc2ccccc2n2nnnc12)Nc1ccccc1`, the growth was 113% (inactive).

For the compound `O=C1c2ccc3c4c(ccc(c24)C(=O)N1CCCNCc1ccccc1)C(=O)N(CCCNCc1ccccc1)C3=O`, the growth is -95.9% (active).

Take `C=C1C(=O)O[C@H]2[C@H]1CC/C(COC(=O)NCCc1c[nH]c3ccc(OC)cc13)=C\CC[C@@]1(C)O[C@@H]21`: the growth was -10.8% (active).

As for `CCOc1ccc(Nc2nc(-c3ccc4c(c3)NC(=O)CO4)cs2)cc1`, the growth is 33.6% (inactive).

With `COc1ccc(C(=O)c2cc(C)c(OC)c(C)c2)c(OC)c1OC(=O)C(Cl)Cl`, the growth is 53.3% (inactive).

For `CN(C)c1ccc(Nc2c3ccccc3nc3cc(NC(=O)CCN4CCCC4)ccc23)cc1`, the growth is -34.7% (active).

With `Cc1nc(N)nc(N[C@@H](C)c2nc3cccc(NCc4ccc(C(=O)NO)cc4)c3c(=O)n2-c2ccccc2)n1`, the growth was 70% (inactive).

For the compound `COc1ccc(C/C(=C(\C)c2ccc(OCCN3CCCC3)cc2)c2ccc(OCCN3CCCC3)cc2)cc1`, the growth was -86.9% (active).
